BCR signal inh: inhibitors of chronic active B-cell receptor signaling; hit rate 0.05% among 340,000; AID 493014; ABC-DLBCL IkBa-CBG/CBR reporter, luminescence ratio, 4 h; Potency, µM (top dose mostly 46.1 µM), for the others: at the highest dose activity change, negative = inhibition, hits mostly inhibitors; active = well fitted inhibition curve with a large enough effect in the signal ratio, with a control signal flat, not every such curve was filed as active; inconclusive = small, poorly fitted or top-dose-only effect, or effect the other way, or a change in a side signal; the % refers to the signal ratio;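 also: plate controls were basal doxycycline-induced cells for no effect and cells given 10 µM MG132 for full effect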
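Compounds up to 46 uM were incubated four hours with TMD8 cells whose green CBG68 luciferase is fused to IkappaBalpha; red CBR luminescence normalised the signal, and concentration-effect curves were fitted to fusion, red and ratio data.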
RORgamma inh: blocks mouse ROR gamma transcriptional activity; Drosophila S2 Gal4-RORgamma UAS-luciferase reporter, 20 h; hit rate 5.4% among 310,000; P51450; Potency, µM (doses to about 53.6 µM), for the others: at the top dose activity change, negative = inhibition, hits mostly inhibitors; also: % is scaled to controls: 0 for no effect and ±100 for the full control effect; nearly all actives have a fitted effect of over 60% in size
Target sequence (P51450 whole entry, looked up, the tested form may be a part): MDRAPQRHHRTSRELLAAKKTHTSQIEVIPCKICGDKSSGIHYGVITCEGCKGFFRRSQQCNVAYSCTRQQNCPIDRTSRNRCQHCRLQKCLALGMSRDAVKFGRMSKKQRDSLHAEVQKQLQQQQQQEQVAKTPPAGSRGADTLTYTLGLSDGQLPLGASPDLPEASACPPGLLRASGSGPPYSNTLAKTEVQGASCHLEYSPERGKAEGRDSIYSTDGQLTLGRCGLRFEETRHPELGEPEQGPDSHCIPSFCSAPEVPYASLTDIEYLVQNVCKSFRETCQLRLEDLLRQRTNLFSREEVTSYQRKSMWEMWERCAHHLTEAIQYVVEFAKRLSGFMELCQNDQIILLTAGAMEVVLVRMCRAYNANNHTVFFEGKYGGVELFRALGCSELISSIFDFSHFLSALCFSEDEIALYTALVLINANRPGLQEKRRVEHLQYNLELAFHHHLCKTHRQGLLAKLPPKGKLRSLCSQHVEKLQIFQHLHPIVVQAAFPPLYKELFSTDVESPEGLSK
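A Gal4/UAS one-hybrid system in insect cells: metallothionein-promoter Gal4–ROR gamma fusion plus Photinus luciferase reporter. Copper sulfate 700 uM final, 20 hr ambient incubation, luminescent detection after 10 min with reagent.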
a7 integrin act: activates integrin-mediated alleviation for muscular dystrophy; alpha7betagal myoblasts, beta-gal FDG fluorescence, 48 h; Potency, µM (top dose mostly 38.3 µM), for inactives: at the top dose activation, actives largely listed as activators; hit rate 0.064% among 350,000; AID 624291;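 also: 100% = response of the positive control SU9516; nearly all actives have a fitted effect of over 60% in size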
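Alpha7betagal+/- myoblasts (passage 13) were plated 16-24 hr, then exposed to compounds (1:260 dilution of DMSO stock) for 48 hours at 37C. After MPER lysis, β-galactosidase reporter activity was read as FDG fluorescence (ex 480/em 540) after 30 minutes.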
Mito fusion act: blocks mitochondrial division or promotes mitochondrial fusion. S. cerevisiae fusion-defective mutant growth rescue, CellTiterGlo 48 h. Potency, µM (doses to about 46.1 µM), inactives show at the highest dose growth rescue (activation), actives largely listed as activators. hit rate 0.23% among 320,000. AID 485298; also: % of control where 0% means no effect; nearly all actives have a fitted effect of over 45% in size
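Growth-rescue viability read-out: after 48 h at the non-permissive 37C in glycerol/ethanol YPEG, yeast mitochondrial fusion mutants are measured by CellTiterGlo luminescence; compounds (23 nl pinned per well) restoring growth score as division inhibitors or fusion activators.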
uPA generation: blocks generation of uPA at the cell surface; hit rate 0.31% among 330,000; Potency, µM (titrated, usually from 38.3 µM), without a hit: top-dose activity change, negative = inhibition, usual class: inhibitors; AID 540303; cell surface uPA generation assay, qHTS; active = well fitted inhibition curve with a large enough effect; inconclusive = small, poorly fitted or top-dose-only effect; inactive = no such curve, though single readings can be large or run the other way; tested in mouse RAW 264.7 cells; also: % is scaled to controls: 0 for no effect and ±100 for the full control effect; nearly all actives have a fitted effect of over 55% in size
VP16 counter: Gal4-VP16 reporter inhibition counter-screen; Drosophila S2 Gal4-VP16 UAS-luciferase, luminescence, 20 h; Potency, µM (titrated, usually from 53.6 µM), without a hit: at the top dose activity, negative = inhibition, usual class: inhibitors; hit rate 3.5% among 310,000;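 also: Gal4-VP16 expression switched on by copper sulfate through the metallothionein promoter; % is scaled to controls: 0 for no effect and ±100 for the full control effect; nearly all actives have a fitted effect of over 50% in size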
* = called active by the depositor; ? = inconclusive; / = no result shown; ! = repeats disagree; [ ] = dose if it differs, or a comment. The list is not random: actives were taken first. Their share in the collection is about 5.5%. Unless noted, calls follow the shape of the dose curve; as a rule, active = well fitted curve in the direction sought with a large enough effect; inconclusive = small, poorly fitted or top-dose-only effect, or another doubt; inactive = no such curve, though single readings can be large; an effect the other way counts as inactive or inconclusive. Potency is read from the fitted curve at half-maximal effect.

SMILES	BCR signal inh	RORgamma inh	a7 integrin act	Mito fusion act	uPA generation	VP16 counter
CC(=O)[O][Hg][c]1ccccc1	/	1.1µM*	/	/	/	1%
Cc1ccc(C(=O)Nc2nc3ccccc3n2CCN2CCCC2)cc1	?	2.5µM*	-39%	-3%	-4%	7.1µM*
COC(=O)c1ccc(N2CCN(c3ccccc3)CC2)nc1	?	16%	-4%	15%	-11%	?
CCOC(=O)c1c(NC(=O)c2c(N)n(CCCOC)c3nc4ccccc4nc23)sc2c1CCCC2	-5%	?	-10%	4%	7%	?
COc1ccc(CN2CCN(C(=O)Cn3c(=O)oc4cc(Cl)ccc43)CC2)c(OC)c1OC	-14%	?	-17%	-2%	-9%	?
c1ccc2c(c1)c1cc[n+]2CCCCC[n+]2ccc(c3ccccc32)NCCCCCN1	/	-31%	/	/	/	-12%
O=C(Nc1ncc([N+](=O)[O-])s1)c1cccs1	?	?	-65%	-6%	?	10µM*
CCOP(=S)(OCC)Oc1ccc(Cl)cc1Cl	/	17%	/	/	/	-8%
C=CCN1CCc2cccc3c2[C@H]1Cc1ccc(O)c(O)c1-3	-1%	?	-31%	4.1µM*!	-9%	?
C(=N\Nc1nc2ccccc2[nH]1)/c1cccc2nccnc12	?	1µM*	-36%	-2%	-13%	5.6µM*
CCOC(=O)C1=C(NC(=S)NC(=O)c2ccccc2)c2ccccc2CC12CCCC2	?	3.2µM*	-67%	8%	-5%	4.5µM*
CNc1ccc2oc(C[C@H]3O[C@]4(CC[C@H]3C)O[C@H]([C@H](C)C(=O)c3ccc[nH]3)[C@H](C)C[C@H]4C)nc2c1C(=O)O	/	?	/	/	/	-62%
CC(C)(C)NC(=S)/N=C(\N)N[N+](=O)[O-]	2%	10µM*	5%	5%	-3%	?
COc1cccc(NC(=O)C2CCC(CNS(=O)(=O)c3ccc4c(c3)CC(C)N4C(C)=O)CC2)c1 (stereo not given)	?	30%	-13%	-12%	-14%	-14%
CC(=O)OC[C@]12C[C@H](OC(=O)CC(C)C)C(C)=C[C@H]1O[C@H]1[C@H](O)[C@@H](OC(C)=O)[C@@]2(C)[C@]12CO2	/	0.025µM*	/	/	/	-90%
Oc1ccccc1/C=N/NP(=S)(c1ccccc1)c1ccccc1	?	11µM*	1%	?	5%	6%
c1ccc(C2(c3ccccc3)CC2C2=NCCN2)cc1 (stereo not given)	/	-3%	/	-9%	/	10%
CCOC(=O)c1cccc(NS(=O)(=O)c2ccc(NC(C)=O)cc2)c1	5%	?	16%	1%	-3%	5µM*
C=C1C(O)C2OC3(CCC(/C=C/C(C)C4CC(C)=CC5(OC(CC(C)(O)C(=O)O)CCC5O)O4)O3)CCC2OC1C(O)CC(C)C1OC2(CCCCO2)CCC1C (stereo not given)	/	0.004µM*	/	/	/	0.011µM*
C=Cn1ccnc1P(O)(=S)c1nc(C)c(CCOC(C)=O)s1 (stereo not given)	2%	11µM*	-10%	-4%	5%	?
O=C1/C(=C\c2ccccc2)C[C@@]2(O)[C@H]3Cc4ccc(O)c5c4[C@@]2(CCN3CC2CC2)[C@@H]1O5	/	11µM*	/	/	/	13µM*
COc1ccccc1OCCCn1cc(C=O)c2ccccc21	?	?	11%	25%	-5%	0.002µM*
CC(C)C[C@@H](C(=O)NC1CCN(Cc2ccccc2)CC1)N1C(=O)N2CCc3c([nH]c4ccccc34)[C@@]2(C)C1=O	?	-41%	-51%	-3%	?	-19%
CCOC(=O)C(O)(c1ccc(NC(=O)Oc2ccccc2)cc1)C(F)(F)F (stereo not given)	1%	13%	18%	-1%	-7%	-1%
OC(c1ccc(Cl)cc1)(c1cncnc1)c1ccccc1Cl (stereo not given)	/	24%	/	/	/	-1%
SMILES	BCR signal inh	RORgamma inh	a7 integrin act	Mito fusion act	uPA generation	VP16 counter
O=NN(c1ccccc1)c1ccccc1	/	3%	/	/	/	19%
CCC1COC(Cn2cncn2)(c2ccc(Cl)cc2Cl)O1 (stereo not given)	/	-27%	/	/	/	0%
O=C(CCl)Nc1nccs1	-22%	?	-57%	-7%	?	13µM*
Clc1cccc(Cl)c1/C=C/c1ccn[nH]1	?	-44%	2%	28%	?	-7%
Cc1cc(C)cc(N2C(=O)NC(=O)/C(=C\c3cccn3-c3ccccc3)C2=O)c1	?	-14%[10 µM]	-53%	-1%	-14%	?
C=CC(=O)OCC(CC)CCCC (stereo not given)	/	0%	/	/	/	-7%
Cc1cccc(N2CCN(C(=O)CCNS(=O)(=O)c3ccc4c(c3)oc(=O)n4C)CC2)c1C	-7%	31%	22%	20µM*	-10%	-25%
O=C(Nc1ccc(Cl)cc1C(=O)c1ccccc1Cl)c1ccco1	1%	0%	8%	0%	/	-4%
CC(=O)[C@H]1CC[C@H]2C3CC[C@H]4C[C@H](O)CC[C@]4(C)C3CC[C@]12C (stereo not given in full)	/	-12%	/	/	/	3%
CCOC(=O)C1=C(C)NC(=S)NC1c1ccc(-c2cccc(Cl)c2C)o1 (stereo not given)	?	4µM*	-40%	-14%	-1%	8.9µM*
COC(=O)CC(=O)c1ccc2c(c1)OCO2	/	?	-10%	/	7%	1%
O=C(O)C(Cl)(Cl)Cl	/	4%	/	/	5%	-1%
CCCCCCC(=O)N/N=C/c1c(O)n(C2CC2)c(=S)[nH]c1=O	0%	-39%	10%	-8%	-4%	-15%
C=CC(=O)OCC(C)C	/	-5%	/	/	/	-15%
S=C(S)N1CCCC1	-10%	?	/	-82%	6%	0.32µM*
CCOC(=O)C(O)(c1ccc(NC(=S)NC(=O)c2ccc(Cl)cc2Cl)cc1)C(F)(F)F (stereo not given)	?	6.3µM*	-51%	1%	-2%	10µM*
O=C(/C=C/Nc1ccc(Br)cc1F)c1ccco1	?	7.1µM*	?	1%	-18%	7.9µM*
Cc1ccc(S(=O)(=O)Nc2ccccc2N(C)S(=O)(=O)c2ccc(C)cc2)cc1	?	/	-14%	26%	?	/
COc1ccc(CNC[C@@H](CCCCN(C)Cc2ccc(OC)cc2)N2C[C@H](c3ccccc3)N(CCc3ccc(Cl)c(Cl)c3)C(=O)C2=O)cc1	?	5.6µM*	-7%	-21%	?	5µM*
COCCCNC(=S)NCCCNc1nc2cc(C)cc(C)c2cc1C#N	-6%	6.3µM*	-12%	-2%	-7%	?
CC12CC[C@H]3[C@@H](CCC4(O)C[C@H](O)CCC34/C=N/NC(=O)c3ccc(O)cc3)C1(O)CCC2C1=CC(=O)OC1 (stereo not given in full)	?	8.9µM*	0%	-2%	-3%	10µM*
CC(=O)c1cn(Cc2ccccc2F)c2ccccc12	?	28%	-27%	3%	?	7.1µM*
